Measurements as given in PubChem BioAssay (Tox21).
Inconclusive results are not listed. Entries that show only a call come without a potency. Calls of active or inactive are those of the source. Unless noted, calls follow the shape of the full dose curve.

Assays:
[1] = qHTS assay to identify small molecule antagonists of the vitamin D receptor (VDR) signaling pathway - cell viability counter screen (AID 743225; active = well fitted curve in the direction sought with a large enough effect in the repeat runs; an effect the other way counts as inactive or inconclusive; also: nearly all actives have a fitted effect of over 50% in size)
Method in brief: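 Same-well multiplex: following 16 h treatment of HEK 293T cells carrying a UAS-driven beta-lactamase reporter with compound and agonist (3 nM final), and a 2 h FRET substrate step, CellTiter-Glo was added and luminescence read after 30 min.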

[2] = qHTS assay to identify small molecule agonists of the NFkB signaling pathway (AID 1159509; active = well fitted curve in the direction sought with a large enough effect in the signal ratio in the repeat runs, not every such curve was filed as active; the % refers to the signal ratio; also: series mostly up to about 61 µM)
Method in brief: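 ME-180 NFkB-bla, 2,000 cells/well, overnight plating; cpd pinned in DMSO, 5 h 37 C; B/G FRET substrate 1.5 h RT; ex 405, em 460/530 nm.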

[3] = qHTS assay to identify small molecule agonists of the NFkB signaling pathway - cell viability counter screen (AID 1159515); also: series mostly up to about 61 µM; nearly all actives have a fitted effect of over 55% in size
Method in brief: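 NFkB-bla ME-180 cells, 2,000/well, were plated overnight at 37 C, 5% CO2, then exposed to compounds in DMSO for 5 hr. After the bla FRET read, CellTiter-Glo was added to the same wells; luminescence was read after 30 min at room temperature.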

[4] = qHTS assay to identify small molecule agonists of the endoplasmic reticulum stress response signaling pathway (AID 1159516; active = well fitted activation curve with a large enough effect in the signal ratio in the repeat runs, not every such curve was filed as active; the % refers to the signal ratio)
Method in brief: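 CellSensor ESRE-bla HeLa cells, carrying a beta-lactamase reporter driven by the ER stress response element, were plated overnight and exposed to compounds for 5 hr at 37 C. Reporter activity was read as FRET substrate fluorescence after 2 hr at room temperature.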

[5] = qHTS assay to identify small molecule agonists of the endoplasmic reticulum stress response signaling pathway - cell viability counter screen (AID 1159517); also: series mostly up to about 61 µM; nearly all actives have a fitted effect of over 50% in size
Method in brief: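 CellTiter-Glo was added to wells already read for beta-lactamase FRET, and luminescence was recorded 30 min later. Cells: ESRE-bla HeLa, 1,500 per well, compound exposure 5 hr at 37 C.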

[6] = biological target: Nuclear receptor ROR-gamma (Homo sapiens) (UniProt P51449); assay: qHTS assay to identify small molecule antagonists of the retinoid-related orphan receptor gamma (ROR-gamma) signaling pathway (AID 1159521; active = well fitted curve in the direction sought with a large enough effect in the repeat runs; an effect the other way counts as inactive or inconclusive; also: nearly all actives have a fitted effect of over 50% in size; also: potency is read from the fitted curve at half-maximal effect)
Method in brief: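 Inducible-expression reporter assay: doxycycline (1 uM final) switched on RORγ in CHO cells bearing a ROR response element-luciferase construct, with test compounds present from 2 h beforehand. Decreased luminescence after 16 h defined antagonist activity.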

[7] = qHTS assay to identify small molecule agonists of the AP-1 signaling pathway - cell viability counter screen (AID 1159525); also: nearly all actives have a fitted effect of over 55% in size
Method in brief: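 ME-180 AP-1-bla, 2500 cells/well, Opti-MEM + 0.5% dialyzed FBS; overnight 37 °C; cpd 15-pt titration, 5 h 37 °C; CellTiter-Glo 30 min RT; luminescence read; normalised to TOAB and DMSO controls.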

[8] = qHTS assay to identify small molecule agonists of the AP-1 signaling pathway (AID 1159526)
[9] = biological target: Retinoic acid receptor RXR-alpha (Homo sapiens) (UniProt P19793); assay: qHTS assay to identify small molecule agonists of the RXR signaling pathway (AID 1159527); also: nearly all actives have a fitted effect of over 35% in size; also: potency is read from the fitted curve at half-maximal effect
Chain of Retinoic acid receptor RXR-alpha (Homo sapiens) (P19793 whole entry, looked up): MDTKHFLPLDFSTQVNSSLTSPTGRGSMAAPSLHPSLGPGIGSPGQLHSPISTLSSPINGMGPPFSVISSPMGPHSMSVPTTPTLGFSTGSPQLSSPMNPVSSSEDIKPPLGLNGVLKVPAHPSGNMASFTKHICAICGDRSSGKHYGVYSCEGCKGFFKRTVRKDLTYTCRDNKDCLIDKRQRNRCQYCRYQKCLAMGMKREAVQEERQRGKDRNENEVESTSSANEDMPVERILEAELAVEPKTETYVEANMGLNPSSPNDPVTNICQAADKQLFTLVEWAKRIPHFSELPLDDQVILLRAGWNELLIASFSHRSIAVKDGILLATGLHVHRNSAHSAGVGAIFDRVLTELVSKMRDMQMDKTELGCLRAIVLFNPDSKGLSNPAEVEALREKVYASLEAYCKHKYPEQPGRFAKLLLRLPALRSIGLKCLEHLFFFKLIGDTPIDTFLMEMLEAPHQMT
Method in brief: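 Compounds in DMSO were added to RXR-alpha-UAS-bla HEK 293T cells kept in 2% charcoal-stripped serum, and incubated 16 hr at 37 C with 5% CO2. Reporter signal came from a 2 hr B/G FRET substrate step.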

[10] = qHTS assay to identify small molecule antagonists of the retinoid-related orphan receptor gamma (ROR-gamma) signaling pathway - cell viability counter screen (AID 1159520; active = well fitted curve in the direction sought with a large enough effect in the repeat runs; an effect the other way counts as inactive or inconclusive; also: nearly all actives have a fitted effect of over 50% in size)
Method in brief: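 Tet-on ROR gamma CHO cells (1,000/well) were plated 4 hr, given compounds in DMSO for 2 hr at 37 C, then induced with 1 uM final doxycycline for 16 hr. Viability was read as ATP by CellTiter-Glo luminescence after 30 min.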

SMILES | outcome [1] | outcome [2] | outcome [3] | outcome [4] | outcome [5] | Potency [6] | outcome [7] | Potency [8] | Potency [9] | Potency [10]
c1ccc(CCCc2ccccn2)cc1 | inactive | inactive | inactive | inactive | inactive | inactive | inactive | inactive | inactive | 
NS(=O)(=O)c1cc2c(cc1C(F)(F)F)NC(Cc1ccccc1)NS2(=O)=O (stereo not drawn) | inactive | inactive | inactive | inactive | inactive | inactive | inactive | inactive | inactive | 
C1=C\CC/C=C\CC/C=C\CC/1 | inactive | inactive | inactive | inactive | inactive | inactive | inactive | inactive |  | 
CC12CCC(CC1=O)C2(C)C (stereo not drawn) | inactive | inactive | inactive | inactive | inactive | inactive |  | inactive |  | 
COc1ccc(NC(C)=O)cc1 | inactive | inactive | inactive | inactive | inactive | inactive | inactive | inactive | inactive | 
O=C(O)c1ccccc1S | inactive | inactive | inactive | inactive | inactive | inactive | inactive | inactive | inactive | 
NC(=O)c1c(Cl)cccc1Cl | inactive | inactive | inactive | inactive | inactive | inactive | inactive | inactive | inactive | 
CO | inactive | inactive | inactive | inactive | inactive | inactive |  | inactive | inactive | 
OCCCCCCO |  | inactive |  | inactive | inactive | inactive | inactive | inactive |  | inactive
NC(=O)CCCCC1CCSS1 (stereo not drawn) | inactive | inactive | inactive | inactive | inactive | inactive | inactive | inactive | inactive | 
O=C1OC(=O)c2cc([N+](=O)[O-])ccc21 | inactive | inactive | inactive | inactive | inactive | inactive | inactive | inactive | inactive | 
CC1=CC(C)C(C=O)C(C)C1 (stereo not drawn) |  | inactive | inactive | inactive | inactive | inactive | inactive | inactive |  | 
C=CCn1c(=O)n([C@@H]2O[C@H](CO)[C@@H](O)[C@H]2O)c2nc(N)[nH]c(=O)c21 | inactive | inactive | inactive | inactive | inactive | inactive | inactive | inactive |  | 
CC(C)CCOC(=O)CC(C)C |  | inactive |  | inactive | inactive | inactive | inactive | inactive |  | inactive
Oc1cc(O)c2c(c1)O[C@H](c1ccc(O)c(O)c1)[C@H](O)C2 | inactive | inactive | inactive | inactive | inactive | inactive | inactive | inactive | inactive | 
CCC(C)OC(=O)N1CCCCC1CCO (stereo not drawn) | inactive | inactive | inactive | inactive | inactive | inactive | inactive | inactive |  | 
CCN1CCCC1CNC(=O)c1cc(S(N)(=O)=O)ccc1OC (stereo not drawn) | inactive | inactive | inactive | inactive | inactive | 54.5 µM (active) | inactive | inactive | 43.6 µM (active) | 

SMILES | outcome [1] | outcome [2] | outcome [3] | outcome [4] | outcome [5] | Potency [6] | outcome [7] | Potency [8] | Potency [9] | Potency [10]
NC(=O)Nc1nc2ccccc2[nH]1 | inactive | inactive | inactive | inactive | inactive | inactive | inactive | inactive | inactive | 
CN1[C@@H]2CC[C@H]1CC(NC(=O)n1c(=O)[nH]c3ccccc31)C2 (stereo partly drawn) |  | inactive |  | inactive | inactive | inactive | inactive | inactive | inactive | inactive
C(=C(c1ccccc1)c1ccccc1)c1ccccc1 |  | inactive | inactive | inactive | inactive | inactive | inactive | inactive | inactive | 
CC(C)(O)c1ccccc1 | inactive | inactive | inactive | inactive | inactive | inactive | inactive | inactive |  | 
OCC(CO)(CO)COCC(CO)(CO)CO | inactive | inactive | inactive | inactive | inactive | inactive | inactive | inactive | inactive | 
OC/C=C/c1ccccc1 | inactive | inactive | inactive | inactive | inactive |  | inactive | inactive | inactive | inactive
CC1=CC(=O)CCC1 | inactive | inactive | inactive | inactive | inactive | inactive | inactive | inactive |  | 
O=C(O)CCNC(=O)c1ccc(N=Nc2ccc(O)c(C(=O)O)c2)cc1 |  | inactive |  | inactive | inactive | inactive | inactive | inactive | inactive | inactive
N#CCN(CC#N)CCN(CC#N)CC#N | inactive | inactive | inactive | inactive | inactive | inactive | inactive | inactive | inactive | 
C[C@H](O)C(=O)Nc1c(I)c(C(=O)NC(CO)CO)c(I)c(C(=O)NC(CO)CO)c1I | inactive | inactive | inactive | inactive | inactive | inactive | inactive | inactive | inactive | 
COC(=O)C1=C(C)NC(C)=C(C(=O)OCC(C)=O)C1c1ccccc1[N+](=O)[O-] (stereo not drawn) | inactive | inactive | inactive | inactive | inactive | inactive | inactive | inactive | inactive | 
C=CCSCC1Nc2cc(Cl)c(S(N)(=O)=O)cc2S(=O)(=O)N1 (stereo not drawn) | inactive | inactive | inactive | inactive | inactive | inactive |  | inactive |  | 
CCCC(C)C(=O)O (stereo not drawn) | inactive | inactive | inactive | inactive | inactive | inactive | inactive | inactive |  | 
CC(=O)c1ccc(C)cc1 |  | inactive | inactive | inactive | inactive | inactive |  | inactive | inactive | 
Cc1ccccc1C(=O)O | inactive | inactive |  | inactive | inactive | inactive | inactive | inactive | inactive | inactive
c1ccc(SCCSc2ccccc2)cc1 | inactive | inactive |  | inactive | inactive | inactive | inactive | inactive |  | inactive
CC(C)c1cccc(C(C)C)c1N | inactive | inactive |  | inactive | inactive | inactive | inactive | inactive | inactive | inactive
